14 molecules from PubChem BioAssay AID1345085 (National Center for Advancing Translational Sciences (NCATS), 2018) can be followed below.

Inconclusive results are not listed. Values without a mark were called inactive. Activity calls are given as the source filed them. Calls come from the whole dose curve; as a rule, active = well fitted cell-killing curve with a large enough effect; inconclusive = small, poorly fitted or top-dose-only effect, or effect the other way; inactive = no such curve, though single readings can be large or run the other way.
% is set by controls: 0 for no effect and ±100 for the full control effect; potency is the fitted concentration of half-maximal effect.

This assay relates to C33A. Description: Confirmatory qHTS for gynecologic anti-cancer compounds from libraries of approved drugs and bioactive compounds. Note: nearly all actives have a fitted effect of over 55% in size. To be noted: gynecologic cancer cell panel viability, ATPlite luminescence, 48 h; series mostly up to 57.6 µM; activity change, negative = viability loss: at the top concentration. A digest of the protocol:
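ATPlite luminescence read-out of cell viability; IC50 from 11-point 1:3 titrations, 57.5 uM to 0.977 nM, 48 h compound exposure at 37 C, 5% CO2. Cells seeded at 1,000/well 16 h before dosing.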
(Quantitative high-throughput screening tests each substance at several concentrations.)
Regarding `Cc1ccc(C(=O)Nc2ccc(CN3CCN(C)CC3)c(C(F)(F)F)c2)cc1C#Cc1cnc2cccnn12`, the Potency was 19.3 µM (active).

Regarding `CC[C@H](Nc1ncnc2nc[nH]c12)c1nc2cccc(F)c2c(=O)n1-c1ccccc1`, the activity change, negative = viability loss is -0.528% [at 10.7 µM]. As for `O=C(/C=C/c1cccc(S(=O)(=O)Nc2ccccc2)c1)NO`, the Potency is 2.98 µM (active). Still for that read-out and setting: the result for `CC(C)C[C@H](NC(=O)[C@@H](NC(=O)c1cccc(-c2ccccc2)n1)[C@@H](C)O)B(O)O` reads 0.385 µM (active). On to `c1nc2nc(Nc3ccc(N4CCOCC4)cc3)nc(NC3CCCCC3)c2[nH]1`, for which the “activity change, negative = viability loss” value is -6.39% [at 19.5 µM]. With `O=C(CCCCCCC(=O)Nc1ccccc1)NO`, the Potency is 3.43 µM (active). Regarding `C[C@]12CCC(=O)C=C1CC[C@@H]1[C@@H]2[C@@H](O)C[C@@]2(C)[C@H]1CC[C@]2(O)C(=O)CO`, the “activity change, negative = viability loss” value is 0.835%. `Cn1cc(-c2ccc3ncc(Cc4ccc5ncccc5c4)n3n2)cn1`: the “activity change, negative = viability loss” value is -11.7%. Still for that read-out and setting: for `Cc1cnc(CNC(=O)c2c(=O)c3ccc(N4CCCN(C)CC4)nc3n3c2sc2ccccc23)cn1` the value was -18.8% [at 10.7 µM]. `OC[C@H]1O[C@@H](n2cnc3c(=S)nc[nH]c32)[C@H](O)[C@@H]1O`: the Potency is 10.9 µM (active).

`CCS(=O)(=O)c1cccc(-c2cc(C(=O)NC3CCN(C)CC3)c(C)c3[nH]c4ncc(C)cc4c23)c1`: the Potency was 5.34 µM (active). Still for that read-out and setting: the result for `CCCCc1nc2cc(/C=C/C(=O)NO)ccc2n1CCN(CC)CC` reads 1.53 µM (active). As to `NC(=O)c1ccc2nc(-c3ccc(Oc4ccc(Cl)cc4)cc3)[nH]c2c1`, the “activity change, negative = viability loss” value was -24.7%.

For the molecule `O=C(NCC(O)CO)c1ccncc1Nc1ccc(I)cc1F` (centres undefined), the “activity change, negative = viability loss” value was -24%.
